Inconclusive results are not listed. Active and inactive are the calls of the source. How the source made its calls: active means hit-call score of the fitted dose curve at least 0.9, where 1 is the maximum; inconclusive means response in the unintended direction; inactive means score below 0.9.

human Vitamin D Receptor (VDR), VDR (gene 7421), sequence (P11473 whole entry, looked up, the tested form may be a part): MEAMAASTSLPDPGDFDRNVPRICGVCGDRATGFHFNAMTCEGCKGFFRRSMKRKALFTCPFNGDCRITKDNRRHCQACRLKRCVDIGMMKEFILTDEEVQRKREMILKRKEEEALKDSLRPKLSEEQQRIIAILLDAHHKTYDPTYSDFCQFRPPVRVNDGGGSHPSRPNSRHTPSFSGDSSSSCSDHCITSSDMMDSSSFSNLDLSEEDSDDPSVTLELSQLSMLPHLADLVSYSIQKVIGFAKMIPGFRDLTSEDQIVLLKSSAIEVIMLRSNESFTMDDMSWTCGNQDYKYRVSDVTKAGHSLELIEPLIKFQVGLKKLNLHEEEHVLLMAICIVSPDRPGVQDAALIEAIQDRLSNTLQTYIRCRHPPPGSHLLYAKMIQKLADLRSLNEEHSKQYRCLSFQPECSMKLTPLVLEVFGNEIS

The assay addresses human Vitamin D Receptor (VDR), VDR (gene 7421) (UniProt P11473). Put plainly: ATG_VDR_TRANS: Attagene TRANS-FACTORIAL HepG2 Assay for human Vitamin D Receptor (VDR) (AID 2283022). In a few lines:
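Steps: transfect HepG2 with GAL4-UAS-driven reporter constructs; dose compounds 24 h; isolate RNA, reverse-transcribe, PCR-amplify with 6-FAM-labelled primer extension and HpaI digestion; quantify fragments by capillary electrophoresis relative to DMSO.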
In the case of `CCN(CC)c1cccc(C)c1`, the compound was called inactive. For `O=S(=O)(O)c1ccc(Nc2nc(Nc3ccc(C=Cc4ccc(Nc5nc(Nc6ccc(S(=O)(=O)O)cc6)nc(N(CCO)CCO)n5)cc4S(=O)(=O)O)c(S(=O)(=O)O)c3)nc(N(CCO)CCO)n2)cc1`, the result was inactive. In the case of `CC1CCC(C(C)(C)S)C(=O)C1` (centres undefined), the compound was classed as inactive.

In the case of `C=CC(=O)O[C@H]1C[C@@H]2CC[C@@]1(C)C2(C)C`, the compound was classed as inactive.

Take `Cn1ccnc1`: the result was inactive.

As for `O=C(O)C1CCC(C(=O)O)CC1` (centres undefined), the compound was classed as inactive. As to `CCCCC(CC)COS(=O)(=O)O` (centres undefined), the call was inactive.

`CCC[Si](OC)(OC)OC`: the outcome was inactive. The entry for `CCOC(=O)[C@H](O)[C@@H](O)C(=O)OCC` is “inactive”; for `O=C(Cl)c1ccc(C(=O)Cl)cc1` it is “inactive”.

In the case of `CCCC=C(C=O)CC`, the result was inactive.

Turning to `O=C(O)/C=C/c1ccccc1`, the compound was classed as inactive. Under `CCCCCCCCCCCCCC(=O)OC(C)C` stands “inactive”; under `CC(C)(C)C1CCC(=O)CC1`, “inactive”; under `O=c1c(O)c(-c2ccc(O)cc2O)oc2cc(O)cc(O)c12`, “inactive”.

On to `C=C[C@@]1(C)CC(=O)[C@]2(O)[C@@]3(C)[C@@H](O)CCC(C)(C)[C@@H]3[C@H](O)[C@H](OC(C)=O)[C@@]2(C)O1`, for which the compound was classed as inactive. Turning to `[Cl][Sc]([Cl])[Cl]`, the outcome was inactive. Regarding `N#Cc1ccc(C(c2ccc(C#N)cc2)n2cncn2)cc1`, the call was inactive.

On to `CCOB(OCC)OCC`, for which the result was inactive. As to `COc1cc(O)c(C(=O)c2ccccc2)cc1S(=O)(=O)O`, the compound was classed as inactive. For `Nc1ccc(O)c([N+](=O)[O-])c1`, the compound was classed as inactive.

Take `CC(C)C(=O)OCCOc1ccccc1`: the outcome was inactive.

For the compound `O=C1CCCCC1C1CCCCC1` (centres undefined), the outcome was inactive. Regarding `Cc1c(C(=O)c2c[nH]n(C)c2=O)ccc(S(C)(=O)=O)c1C1=NOCC1`, the call was inactive.

Consider `CCCCCCCCCCCCC`, for which the compound was classed as inactive.

`C[Si](C)(C)N[Si](C)(C)C`: the call was inactive.

For `CC1=CCC2CC1C2(C)C` (centres undefined), the result was inactive. Take `COc1cc(C)ccc1O`: the compound was classed as inactive. `CCCCCCO`: the compound was called inactive. In the case of `COC(C=C(C)CCC=C(C)C)OC`, the outcome was inactive. Take `Oc1ccc(-c2ccccc2)c(Cl)c1`: the call was inactive. In the case of `CCOC(=O)c1ccc(C)cc1`, the outcome was inactive. In the case of `CCCCCC[C@@H](O)C/C=C\CCCCCCCC(=O)OCC(O)CO` (some centres undefined), the compound was called inactive. Under `CC(=O)OC(C)c1ccccc1` (centres undefined) stands “inactive”.
